Bioassay records from PubChem.
Shown is part of a subset that was picked to be rich in hits.
TDP1 cell noCPT – qHTS for Inhibitors of human tyrosyl-DNA phosphodiesterase 1 (TDP1): qHTS in cells in absence of CPT; 15% of 420,000 active; Potency, µM (titrated, usually from 46.2 µM), for the others: at the top dose activity change, negative = growth inhibition, actives largely listed as inhibitors; DT40 Tdp1-/- hTDP1 cells, no CPT, ATP luminescence, 48 h; further: potency means the concentration at half of the fitted maximal effect; nearly all actives have a fitted effect of over 55% in size
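Readout: luminescence from CellTiter-Glo after 30 min in the dark at RT. Cells: DT40 Tdp1-/- with stable hTDP1, 400/well. Exposure: compounds alone, ≥48 hr, 37 °C.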
IL-1B inflam inh – inhibitors of inflammasome signaling (IL-1 beta secretion); 4.7% of 360,000 active; THP-1 LPS/ATP IL-1B secretion, AlphaLISA, 16 h; hits give low values; activity change, % at 57.5 µM; in the data active means activity change below about -50%; inconclusive means mostly about -30% to -49%
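THP-1 cells pretreated 1 hr with compounds (up to 57.5 uM final), then stimulated with LPS (250 ng/mL final) plus ATP (1.25 mM final); secreted IL-1B measured by AlphaLISA after 16 hr, decreased signal indicating inhibition.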
12-LOX inh – blocks human arachidonate 12S-lipoxygenase; AID 1671190; purified 12hLO, xylenol orange hydroperoxide absorbance; P18054; 1.1% of 580,000 active; Potency, µM (doses to about 108 µM), for inactives: top-dose activity change, negative = inhibition, most hits filed as inhibitors; further: potency means the concentration at half of the fitted maximal effect
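Purified human 12hLO at 150 nM in 25 mM Hepes, 0.01% Triton X-100, pH 7.0, preincubated 15 min at room temperature with compound. Reaction started with 40 uM arachidonic acid, 30 min at room temperature. Hydroperoxide measured by Fe-xylenol orange, 573/405 nm absorbance ratio.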
HT1080NT lethal – kills 2HG-producing HT-1080-NT fibrosarcoma cells. HT-1080-NT fibrosarcoma viability, CellTiter-Glo ATP luminescence, 48 h. Potency, µM (series often up to 46.1 µM), for inactives: at the top dose activity, negative = less viability, hits mostly cytotoxic. 1.6% of 360,000 active. AID 686970;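 further: NT is the 2HG producing partner of a matched IDH1 knockdown line; potency means the concentration at half of the fitted maximal effect; 0% = DMSO-treated cells and -100% = media-only wells without cells; nearly all actives have a fitted effect of over 55% in size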
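A 48-hour cytotoxicity screen used HT-1080-NT cells plated 2 hours before compound delivery. ATP-based CellTiter-Glo luminescence measured viability, normalized to DMSO and no-cell controls.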
TDP1 cell CPT – DT40-hTDP1 cell growth loss with CPT. chicken DT40 Tdp1-/-;hTDP1 cells + 20 nM CPT, ATP luminescence, 48 h. Potency, µM (doses to about 46.2 µM), for the others: at the highest dose activity change, negative = growth inhibition, actives largely listed as inhibitors. 12% of 420,000 active. AID 686979; further: potency means the concentration at half of the fitted maximal effect; nearly all actives have a fitted effect of over 55% in size
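Cell growth measured by CellTiter-Glo luminescence after a minimum 48 h, 37 C compound exposure with 20 nM CPT in Tdp1-knockout DT40 cells stably expressing hTDP1, seeded 400/well; qHTS titration format.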
HT1080 IDH1KD tx – HT-1080 IDH1 knockdown cell toxicity (counter line); AID 686971; Potency, µM (highest dose often 46.1 µM), for inactives: top-dose activity, negative = toxicity, usual class: cytotoxic; HT-1080 IDH1 knockdown viability, ATP luminescence, 48 h; 2% of 360,000 active;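 further: potency means the concentration at half of the fitted maximal effect; 0% = DMSO wells and -100% = cell-free medium wells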
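Knockdown cells (IDH1KD HT-1080) received compounds 2 h after plating at 750 cells/well and were kept 48 h at 37 °C in 5% FBS RPMI. A CellTiter-Glo luminescence read gave % activity for curve fitting.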
* = called active by the depositor; ? = inconclusive; . = not tested or not shown; [ ] = remark or other dose. Unless noted, the call rests on the fitted dose curve; in most records, active means well fitted curve in the direction sought with a large enough effect; inconclusive means small, poorly fitted or top-dose-only effect, or another doubt; inactive means no such curve, though single readings can be large; an effect the other way counts as inactive or inconclusive. Unless noted, on the % scale 0 is the no-effect control and ±100 the full control effect.

SMILES	TDP1 cell noCPT	IL-1B inflam inh	12-LOX inh	HT1080NT lethal	TDP1 cell CPT	HT1080 IDH1KD tx
O=C(NC1CCCCC1)c1ccc(CSc2nc3cccnc3n2Cc2ccccc2)cc1	?	.	7%	.	?	.
CC(C)(C)OC(=O)/C=C/[C@H]1Cc2ccccc2N1	.	.	-27%	.	.	.
O=C(Nc1cccc(F)c1)C1CC2CCCC(C1)C2=O (stereo not drawn)	.	.	10%	.	.	.
COc1cc(/C=N/NC(=O)COc2ccc([N+](=O)[O-])cc2)ccc1OCC(=O)N1CCOCC1	16µM*	-9	-3%	-6%	-19%	1%
CC(C)c1nc2c(c(-c3ccc(Cl)cc3)n1)CCN([S+](=O)([O-])c1cccs1)CC2	.	.	4%[6.33 µM]	.	.	.
O=C(Oc1ccc2ccccc2c1)C1(c2ccccc2)CC1	.	.	-7%	.	.	.
Cc1cc(O)c(C(C)C)cc1N=Nc1ccccc1C(=O)O	?	19	17%	?	-11%	?
CCOc1ccc(-c2nc(CN3CCCC(O)C3)cs2)cc1OC (stereo not drawn)	.	.	25%	.	.	.
CN(CC(=O)Nc1ccc(OC(F)(F)F)cc1)S(=O)(=O)c1cnc[nH]1	-15%	34	5%	7%	-9%	7%
Cc1ccc(F)cc1NC(=O)c1cnc2ccccc2n1	.	.	-13%	.	.	.
O=S(=O)(c1ccccc1)N1N=C(c2cccs2)CC1c1ccc(Br)cc1 (stereo not drawn)	15µM*	0	-29%	10%	23µM*	7%
O=C(CCc1ccccc1)N1CCc2c([nH]c3ccccc23)C1c1ccc(Cl)cc1 (stereo not drawn)	26µM*	.	-12%	.	16µM*	.
CCCC#Cc1cnc2c(c1)C(=O)N([C@H](C)CO)C[C@@H](C)[C@H](CN(C)S(=O)(=O)c1cccc(OC)c1)O2	10µM*	?	?	-1%	?	-6%
CCc1cccc(NC(=O)c2ccc3c(Cl)c4c(nc3c2)CCCC4)c1	.	.	-20%	.	.	.
Cc1ccc(C(=O)COc2ccccc2-c2ccccc2)cc1	26µM*	-4	5%	-5%	23µM*	2%
CC(Oc1ccc(C(C)(C)C)cc1)C(=O)NCC(c1ccco1)N1CCCC1 (stereo not drawn)	21µM*	?	1%	-13%	23µM*	-7%
CNC(=S)N1N=C(c2ccc(OC)cc2)CC1c1ccccc1Cl (stereo not drawn)	?	-24	11%	0%	?	-2%
Cn1nnnc1NCc1cccc(Cl)c1	0%	-3	2%	2%	-15%	-1%
CCC(C(=O)NCCC(C)C)n1ccc2cc(S(=O)(=O)N3CCCCC3)ccc21 (stereo not drawn)	8.2µM*	7	.	?	13µM*	?
O=C(Nc1cccc(Cl)c1Cl)C1CC(=O)N(c2ccc(Br)cc2)C1 (stereo not drawn)	-26%	-6	-23%	?	-16%	?
Cc1cc2c(cc1S(=O)(=O)N1CCc3ccccc31)NC(=O)CO2	?	-79*	-26%	-16%	-17%	?
O=C(N/N=C/c1cc(Br)cc(Cl)c1O)c1ccc2c(c1)OCO2	1µM*	74	22µM*	?	0.82µM*	?
COc1ccc(C)cc1NC(=O)CSc1nc2ccccc2nc1N1CCOCC1	23µM*	.	3%	.	?	.
O=C(C[C@H]1C/C=C\C[C@@H](Cc2ccc(F)cc2)C(=O)OC[C@H]2CCCN2C1=O)N[C@@H](CO)Cc1ccccc1	?	-16	17%	0%	?	-3%
Cn1ccc2cc(S(=O)(=O)N3CCCC(C(=O)NCc4ccc(F)cc4)C3)ccc21 (stereo not drawn)	?	.	-24%	.	?	.
CC1CCCC/C1=N\NC(=O)CCC(=O)Nc1ccc(I)cc1 (stereo not drawn)	.	.	35%	.	.	.
O=C(C1CC1)N1CCc2cc(S(=O)(=O)NCc3ccccc3)ccc21	?	11	0%	?	23µM*	1%
